Screens as filed in PubChem.
Shown are actives, neighbours in structure and some others; about 5.5% of the full set was active somewhere.
Sfp PPTase inh = Sfp phosphopantetheinyl transferase inhibition; Q9F4F7; Biochemical Sfp PPTase activity, qHTS; Potency, µM, actives largely listed as inhibitors; actives 3.5% (n = 310,000);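 note: the enzyme is Sfp with the accession as filed and its product quenches rhodamine fluorescence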
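Fluorescence-quenching assay: 15 nM Sfp-PPTase preincubated 15 min at room temperature with compound, then 5 uM rhodamine-CoA and 12.5 uM BHQ-2-labelled YbbR peptide added. Fluorescence (ex 525/em 598 nm) read at start and after 30 min; difference gives rate.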
ELG1 repair inh = blocks ELG1-dependent DNA repair in HEK293T cells; HEK293T ELG1-luciferase reporter, luminescence, 16 h; DNA damage induced by 5-fluorouridine; actives 2.3% (n = 330,000); Potency, µM (titrated, usually from 46.1 µM), most hits filed as inhibitors; AID 504467; note: nearly all actives have a fitted effect of over 55% in size
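Overnight (16 hr) co-exposure of 2,000 cells/well to 5-fluorouridine and compound at 37 °C preceded detection. Luciferase was quantified via ONE-Glo luminescence; loss of signal denotes inhibition.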
Giardia kill = kills Giardia lamblia. AID 540267. actives 0.15% (n = 340,000). Giardia lamblia trophozoite viability. activity change, % at 7.66 µM, hits read low; in the data active = activity change below about -80%; inconclusive = between about -30% and that limit;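 note: parasites exposed to compound for two days anaerobically before the ATP read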
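Trophozoite viability was measured as ATP-dependent luminescence, read 15-30 min after reagent addition. Before that, parasites at 100 cells/well were exposed to compounds for 48 h, anaerobically, at 37 deg C.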
FBPA coupling cs = counter-screen for Giardia aldolase inhibitors: coupling enzyme system | coupling enzyme system counterscreen, AmpLite Red fluorescence | activity change, negative = inhibition, % at 58.2 µM, hits read low | actives 0.67% (n = 290,000); in the data active = activity change below about -30%
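First, compound is pin-transferred into glyceraldehyde-3-phosphate coupling-enzyme reagent at 57.5 uM final and held 10 min at RT. Next, substrate, coupling system and AmpLite Red are added. After 20 min RT, fluorescence (525/598 nm) is read.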
Hits are given with their value; n = inactive; u = inconclusive; x = not tested or not shown; ! = not confirmed by another sample. Unless noted, calls come from the whole dose curve; as a rule, active = well fitted curve in the direction sought with a large enough effect; inconclusive = small, poorly fitted or top-dose-only effect, or another doubt; inactive = no such curve, though single readings can be large; an effect the other way counts as inactive or inconclusive.

SMILES	Sfp PPTase inh	ELG1 repair inh	Giardia kill	FBPA coupling cs
CCN(CC)C(=S)SC1=CCS(=O)(=O)C1	79.4µM	u	n	n
O=C(/C=C/c1ccco1)N1CCN(S(=O)(=O)c2cccs2)CC1	16µM	n	n	n
Oc1ccccc1Nc1nc(NCc2ccccc2)c2ccccc2n1	28µM	u	n	n
COc1ccccc1CCc1nnc(CCC(=O)N(C)Cc2cccc3cnccc23)o1	n	u	n	n
CC1Sc2ccc(C(=O)NCc3ccccn3)cc2NC1=O (stereo not given)	x	n	n	x
Cc1ccc(S(=O)(=O)NCc2ccccc2)cc1C(=O)NCC1CCCO1 (stereo not given)	x	n	n	x
O/N=C/c1cn(-c2ccccc2)nc1-c1ccc2c(c1)OCCO2	n	u	n	n
O=C(O)c1ccc(NC(=S)Nc2ccccc2)cc1	50µM	n	n	n
CC(C)Cn1c(SCC(=O)Nc2cc(Cl)c(Cl)cc2Cl)nc(O)cc1=O	x	n	n	x
O=C1/C(=C/c2ccccc2Cl)SC(=S)N1CCC(=O)N1CCCCC1CCO (stereo not given)	n	n	n	n
O=C(NN1C(=O)C2C3C=CC(C4CC34)C2C1=O)c1cccc(Cl)c1 (stereo not given)	n	n	n	n
CC(/C=N/n1c(-c2n[nH]c3c2CCC3)n[nH]c1=S)=C\c1ccco1	45µM	n	n	n
Cc1ccc(C)c(/C=N/Nc2nc3ccccc3c(=O)n2O)c1	25µM	n	n	n
Cc1cccc(CN2CCCC(C(=O)Nc3ccc(-c4cscn4)cc3)C2)c1 (stereo not given)	n	n	n	x
CNc1ccc(Br)cc(C(=O)/C=C/c2ccc(OC)cc2OC)c1=O	u	u	n	-39
CCC1CSC(Nc2ccc(C(=O)/C=C/c3ccc(Br)cc3)cc2)=N1 (stereo not given)	n	n	n	n
CCOc1ccc2nc(N3CCC(C(=O)N4CCN(c5ccccn5)CC4)CC3)sc2c1	n	12µM	u	n
COc1ccc(-c2cc(C(=O)Nc3cc(S(N)(=O)=O)ccc3C)c3ccccc3n2)cc1OC	x	x	n	x
O=C(CSc1nc2ccccc2n1Cc1ccccc1)N/N=C/c1ccco1	u	n	n	n
Cc1nc2ccccc2c2oc(C(=O)Nc3ccc4c(c3)OCCO4)cc12	u	21µM	n	n
CCOC(=O)c1sc(NC(=O)CSc2nc(C)cc(C)c2C#N)c(C#N)c1C	n	n	n	n
CCCS(=O)(=O)c1c(S(=O)(=O)CCC)c2c(N)cccn2c1C(=O)c1ccc(F)cc1	22.4µM	n	n	-37.7
COC(=O)CCC(=O)OC1(C)C(=O)C2=CN(C(CO)CO)C(c3ccc(OC)cc3)=CC2=C(Br)C1=O (stereo not given)	n	u	x	-48!
O=S(=O)(c1cccc(C(F)(F)F)c1)N1CCN(C(=S)NCc2ccco2)CC1	71µM	n	n	n
O=C(NN1C(=O)C2C3C=CC(O3)C2C1=O)c1cccc(Br)c1 (stereo not given)	40µM	n	n	n
SMILES	Sfp PPTase inh	ELG1 repair inh	Giardia kill	FBPA coupling cs
O=C(NCc1ccc(Cl)cc1)c1n[nH]c([N+](=O)[O-])c1Cl	n	u	n	n
CC1(C)c2[nH]c3ccccc3c2C[C@@H]2C(=O)N(c3ccc(F)cc3F)C(=O)N21	x	x	n	x
CCCC1=NN2C(=N)/C(=C\c3ccc(SCc4ccco4)o3)C(=O)N=C2S1	56.2µM	n	n	n
C=CCSc1nnc(N2C(=O)C(O)=C(C(=O)c3ccco3)C2c2ccccc2F)s1 (stereo not given)	18µM	u	n	n
CCC(=O)c1ccc(Oc2nc3c(c(=O)n(C)c(=O)n3C)n2CC)cc1	n	15µM	n	n
COc1cc(OC)c(OC)cc1CNC(=O)c1ccc(COc2ccccc2)cc1	n	10µM	n	n
COc1ccc(OC)c(C2CC(=O)N3CN(c4cccc(Cl)c4C)CSC3=C2C#N)c1 (stereo not given)	3.55µM	n	n	n
Cc1ccc2c(c1)C(=C(C#N)C#N)C(=O)N2CCN1CCOCC1	n	n	n	-36
O=C(/C=C/c1ccc(F)cc1)N1CCN(S(=O)(=O)/C=C/c2ccccc2)CC1	n	n	n	n
Cc1cccc(Nc2nc(N)c([N+](=O)[O-])c(NCCO)n2)c1	n	n	n	n
CCCCn1c(CN2CCN(c3ccc(F)cc3)CC2)nc2c1c(=O)n(C)c(=O)n2C	n	n	n	n
Cc1ccc(N(Cc2cc3ccc(C)cc3[nH]c2=O)C(=O)c2cccs2)cc1	n	n	n	n
CCCn1c(CN2CCN(C(=O)OCC)CC2)nc2cc(NC(C)=O)ccc21	n	n	n	n
COc1ccccc1Nc1nc(NCc2ccco2)c2ccccc2n1	n	21µM	n	n
